LmPK inh: blocks Leishmania mexicana pyruvate kinase activity. Q27686. purified LmPK, Kinase-Glo ATP luminescence, 1 h. Potency, µM (top dose mostly 57.5 µM), actives largely listed as inhibitors. 290,000 compounds, 0.37% hits
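ATP generated from ADP (0.1 mM) and PEP (0.5 mM) by 0.1 nM LmPK over 1 h at room temperature (pH 7.2 imidazole buffer) was detected by coupled luciferase luminescence. Values were normalized to uninhibited and no-enzyme wells.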
Tb PYK inh: T. brucei pyruvate kinase inhibition | Potency, µM (titrated, usually from 76.8 µM), usual class: inhibitors | AID 624173 | TbPYK enzyme, Kinase-Glo Plus ATP luminescence, 45 min | 410,000 compounds, 0.12% hits; note: nearly all actives have a fitted effect of over 50% in size
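Screened from lowest to highest concentration, compounds were pinned into TbPYK/substrate mixtures, and ADP (130 uM final) was added. Plates sat at room temperature for 45 min prior to Kinase-Glo Plus detection by luminescence.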
Giardia FBPA inh-1: inhibitors of Giardia lamblia fructose-1,6-bisphosphate aldolase; A8B2U2; purified Giardia FBPA; Potency, µM (titrated, usually from 59.6 µM), hits mostly inhibitors; 290,000 compounds, 0.71% hits; note: nearly all actives have a fitted effect of over 55% in size
Target sequence (A8B2U2 whole entry, looked up): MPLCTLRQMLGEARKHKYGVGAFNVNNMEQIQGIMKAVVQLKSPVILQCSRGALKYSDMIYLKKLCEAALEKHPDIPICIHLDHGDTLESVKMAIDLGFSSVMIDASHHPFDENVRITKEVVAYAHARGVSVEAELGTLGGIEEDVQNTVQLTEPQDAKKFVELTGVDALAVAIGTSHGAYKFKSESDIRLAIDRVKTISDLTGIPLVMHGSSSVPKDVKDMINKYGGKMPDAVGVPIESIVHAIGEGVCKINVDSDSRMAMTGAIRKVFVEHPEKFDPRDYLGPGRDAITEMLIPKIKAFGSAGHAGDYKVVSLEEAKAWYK
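40 nM FBPA preincubated 10 min at RT with compound (up to 57.5 uM final), then substrate plus GAPDH/TPI/NAD/arsenate coupling and diaphorase/resazurin added. Fluorescence read after 20 min at RT, 525/598 nm.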
RE007 growth inh: less growth of the S. pombe RE007 Vpr strain; S. pombe RE007 Vpr strain, BacTiter-Glo ATP luminescence, 24 h; Potency, µM (titrated, usually from 92.2 µM), usual class: inhibitors; 360,000 compounds, 0.21% hits; active = well fitted falling curve with a large enough effect; inconclusive = small, poorly fitted or top-dose-only effect; inactive = no such curve, though single readings can be large or run the other way; note: nearly all actives have a fitted effect of over 50% in size
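Fission yeast RE007 carrying one integrated HIV-1 vpr copy, seeded at OD 0.01 in PMG+AL medium with 23 nL pinned compound. Grown 24 h at 30 degrees; viability read by BacTiter-Glo luminescence after 5 min.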
Giardia growth: inhibitors of Giardia lamblia growth; shares compounds with Giardia FBPA inh-1; Giardia lamblia trophozoite growth inhibition; AID 2785; 1,500 compounds, 5% hits; Potency, µM (titrated, usually from 57.5 µM), usual class: inhibitors;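 note: trophozoites exposed to compound for 48 h at 37 °C; nearly all actives have a fitted effect of over 70% in size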
Mammalian tox: mammalian cytotoxicity of Giardia aldolase inhibitor hits | Potency, µM (series often up to 57.5 µM), actives largely listed as inhibitors | 1,500 compounds, 4% hits | shares compounds with Giardia FBPA inh-1 | mammalian cell viability counter-screen, qHTS;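 note: Chinese hamster ovary cells used as mammalian cytotoxicity surrogate; viability measured as cellular ATP by luminescence; compound exposure lasted 48 h before reading; nearly all actives have a fitted effect of over 60% in size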
Giardia FBPA inh-2: confirmation of Giardia fructose-bisphosphate aldolase inhibitors. AID 2787. 1,500 compounds, 5% hits. purified Giardia aldolase enzyme activity, qHTS. Potency, µM (doses to about 57.5 µM), hits mostly inhibitors. shares compounds with Giardia FBPA inh-1; note: nearly all actives have a fitted effect of over 45% in size
Rabbit FBPA inh: selectivity test for Giardia aldolase inhibitors: rabbit aldolase. shares compounds with Giardia FBPA inh-1. Rabbit muscle FBPA enzyme inhibition, selectivity counter-screen. Potency, µM (series often up to 57.5 µM), hits mostly inhibitors. 1,500 compounds, 4% hits; note: nearly all actives have a fitted effect of over 60% in size
GAPDH counter: GAPDH inhibition flagged for Giardia aldolase hits | Potency, µM (doses to about 57.5 µM), hits mostly inhibitors | shares compounds with Giardia FBPA inh-1 | GAPDH coupling enzyme counterscreen, biochemical, qHTS | 1,500 compounds, 6% hits; note: nearly all actives have a fitted effect of over 55% in size
Hits are given with their value; - = inactive; ? = inconclusive; . = not tested or not shown; [ ] = another dose, or the depositor's remark. This is a sample that favours compounds with a hit; in the whole collection about 0.95% have one here. Unless noted, calls come from the whole dose curve; as a rule, active = well fitted curve in the direction sought with a large enough effect; inconclusive = small, poorly fitted or top-dose-only effect, or another doubt; inactive = no such curve, though single readings can be large; an effect the other way counts as inactive or inconclusive.

SMILES	LmPK inh	Tb PYK inh	Giardia FBPA inh-1	RE007 growth inh	Giardia growth	Mammalian tox	Giardia FBPA inh-2	Rabbit FBPA inh	GAPDH counter
Cc1ccc(NC(=O)CCC(=O)N2CCSc3ccccc32)cc1Cl	.	-	.	.	.	.	.	.	.
Cn1c(=O)c2c(nc(NN=C3CCCC3)n2C)n(C)c1=O	-	-	16µM	-	-	-	-	-	-
CCOC(=O)c1cc(CC)sc1/N=C/C1C(=O)CC(C)(C)CC1=O	-	-	-	-	.	.	.	.	.
O=C(Nc1ccc(N2CCOCC2)c2nonc12)C1CCCC1	-	-	0.5µM	-	-	-	-	-	-
Cc1ccc(C(=O)n2ncn(C)c2=S)cc1	-	?	-	-	.	.	.	.	.
CCOC(=O)C1CCN(Cc2ccccn2)CC1	-	.	18µM	.	?	-	-	-	-
Nn1c(Cc2ccccc2F)n[nH]c1=S	-	-	14µM	-	-	-	-	-	-
CC(=O)N1CCC2(CCCN(C(c3ccccc3)c3ccccc3)C2)CC1	.	-	-	.	.	.	.	.	.
CCOC(=O)OCC1OC(C#Cc2ccccc2)C=CC1Oc1cccc(N(C)C)c1 (stereo unspecified)	.	.	-[12.9 µM]	.	.	.	.	.	.
Cc1ccc(N2C(=O)N(CC(=O)Nc3cccc(Cl)c3)C(=O)C2C)cc1 (stereo unspecified)	.	-	.	-	.	.	.	.	.
COc1cccc(C(=O)N2CCN(Cc3ccccn3)CC2)c1	-	-	25µM	-	-	-	-	-	-
COc1ccc(Cc2n[nH]c(=S)n2N)cc1OC	-	?	13µM	-	-	-	-	-	-
CC1=C[C@@H](O)CC(C)(C)[C@@H]1/C=C/C(C)=C/C=C/C(C)=C/C=C/C=C(C)/C=C/C=C(C)/C=C/C1=C(C)C[C@H](O)CC1(C)C	.	-	.	.	.	.	.	.	.
O=Nc1ccc(NOC(=O)c2ccc(Br)cc2)cc1	-	.	.	.	.	.	.	.	.
N/C(=N\OC(=O)c1cccc(Br)c1)c1ccccn1	?	-	.	-	.	.	.	.	.
COc1ccc(/C=C2\CCc3c2nc2ccccc2c3C(=O)O)cc1OC	-	-	-	-	.	.	.	.	.
CN(CCOc1ccccc1)CC(=O)Nc1ccc(Cl)cc1[N+](=O)[O-]	-	-	22µM	-	?	-	-	-	-
CCn1c(CSc2n[nH]c(N)n2)nc2cc(C(=O)O)ccc21	-	-	16µM	-	-	-	-	-	-
CCn1c(CSc2nnc(-c3ccncc3)n2CCOC)nc2cc(C(=O)O)ccc21	-	-	?	-	.	.	.	.	.
COc1cc(/C=C(\C#N)C(=O)c2c[nH]c3ccccc23)cc(OC)c1O	-[11.5 µM]	-	7.9µM	-	-	-	2µM	?	?
C/C(=N/Nc1nc(C)c(C)s1)c1cccc([N+](=O)[O-])c1	-	-	32µM	-	-[10.4 µM]	-	-	-	-
Cc1cc(C)cc(NC(=O)C(NCC2CCCO2)c2ccccc2)c1 (stereo unspecified)	-	-	16µM	-	-[10.4 µM]	-	-	-	-
Cc1ccc(NCC(=O)c2ccc([N+](=O)[O-])cc2)cc1	-	-	-	-	.	.	.	.	.
Cc1c(CCO)c(=O)n2c([nH]c3ccccc32)c1C#N	-	-	25µM	-	-	-	-	-	-
O=C(CSc1cccc2cccnc12)Nc1cc(C(=O)O)cc(C(=O)O)c1	-	-	25µM	-	-	-	-	-	-
COc1ccc(-c2c(O)c3cc(O)cc(O)c3oc2=O)cc1	.	.	-	.	.	.	.	.	.
Cc1cc2nc(/C=C/c3nc4cc(C)c(C)cc4[nH]3)[nH]c2cc1C	-	-	-	.	.	.	.	.	.

Source: PubChem BioAssay (National Center for Advancing Translational Sciences (NCATS))
